In PubChem BioAssay (NCI):
The panel holds about 79,000 compounds, 15% with a hit somewhere; the sample as a whole holds those more often. Rule as the data show it: active = growth inhibition above about 70%; inactive = the rest.

How the values were obtained:
[1] = NCI Yeast Anticancer Drug Screen. Data for the rad50 strain (AID 155);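 also: 0% = growth of vehicle-only cultures of the same strain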; conditions: S. cerevisiae rad50 strain growth inhibition; at 50.0 µM; hits give high values
How it was run: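 Growth of the mutant yeast was measured after compound exposure and referenced to vehicle-treated cultures.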

[2] = NCI Yeast Anticancer Drug Screen. Data for the mec2-1 strain (AID 157); conditions: S. cerevisiae mec2-1 strain, at 50.0 µM, hits give high values
How it was run: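 mec2-1 yeast strain, carrying an alteration in DNA damage repair or cell cycle control, was exposed to compounds; growth inhibition was measured relative to vehicle-treated controls.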

[3] = NCI Yeast Anticancer Drug Screen. Data for the sgs1 mgt1 strain (AID 161);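 also: 0% = growth of cultures given vehicle only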; conditions: S. cerevisiae sgs1 mgt1 strain, at 50.0 µM, hits give high values
How it was run: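 This yeast growth screen uses a strain with defined DNA-repair lesions; compound-treated growth is compared with vehicle-treated growth.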

[4] = NCI Yeast Anticancer Drug Screen. Data for the cln2 rad14 strain (AID 165);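 also: 0% = growth equal to vehicle treated cultures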; conditions: S. cerevisiae cln2 rad14 strain, at 50.0 µM, hits give high values
How it was run: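 Yeast carrying cln2 and rad14 alterations (cell cycle control and DNA damage repair) were exposed to compounds. Growth inhibition was measured against vehicle-treated controls.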

[5] = NCI Yeast Anticancer Drug Screen. Data for the bub3 strain (AID 167); conditions: S. cerevisiae bub3 mutant strain, at 50.0 µM, hits give high values
How it was run: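 Whole-cell yeast assay. The mutant strain was incubated with compounds, and growth inhibition was determined by comparison with vehicle-treated cells.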

[6] = NCI Yeast Anticancer Drug Screen. Data for the mlh1 rad18 strain (AID 175); conditions: S. cerevisiae mlh1 rad18 strain growth inhibition; at 50.0 µM; hits give high values
How it was run: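 Growth inhibition of the yeast strain was measured after compound exposure and expressed relative to vehicle-treated controls. The strain carries defined defects in DNA damage repair.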

Measured: growth inhibition

O=C(C[n+]1ccnc2ccccc21)c1ccc(Br)cc1
inactive: [1] 15.7% | [2] -3.05% | [3] 2% | [4] 6.45% | [5] -6.6% | [6] 13%

CC1=Nc2c(C#N)ncn2N=C(C)C1
inactive: [1] 31.9% | [2] 0.25% | [3] 17.5% | [4] 41.4% | [5] 28.8% | [6] -19.1%

COc1ccc(CCNC(=S)/N=C\C2=C(O)c3ccccc3C2=O)cc1OC
inactive: [1] -26.1% | [2] -51.9% | [3] -17.5% | [4] 4.65% | [5] -5.05% | [6] -19.3%

CC(C)(O)c1cc(Cl)ccc1Sc1ccccc1
inactive: [1] -20.6% | [2] -15.2% | [3] -8.85% | [4] 13.7% | [5] 4.85% | [6] -8.2%

COC(C)(C)C(Br)C(=O)OCC(=O)c1ccc(Br)cc1 (stereo unspecified)
inactive: [1] 25.9% | [2] -0.3% | [3] 11% | [4] 20.6% | [5] 0.8% | [6] 13.3%

CC(C)CNC(=S)N/N=C/C=C/c1ccc([N+](=O)[O-])cc1
inactive: [1] 4.2% | [2] 10.4% | [3] 23.4% | [4] -16.7% | [5] 2.7% | [6] 23.3%

COc1ccc(CCCCl)c(C2=NCCc3cc(OC)c(OC)cc32)c1
inactive: [1] 19.6% | [2] 2.4% | [3] -37.8% | [4] -6.1% | [5] -37.8% | [6] 0.9%

Cc1cc(Br)cc(C)c1NC(=O)C(=O)Nn1c(=S)[nH]c2ccccc2c1=O
inactive: [1] -8.55% | [2] -16.1% | [3] -6.15% | [4] 12.8% | [5] -8.2% | [6] 1.3%

Cc1ccc(C(=N)c2ccccc2Cc2ccccc2)cc1C
inactive: [1] -11.7% | [2] -2.45% | [3] -15.1% | [4] -12.2% | [5] 7.9% | [6] -27.9%

CC(C)CC(NC(=O)OC(C)(C)C)C(=O)O (stereo unspecified)
inactive: [1] -44.6% | [2] -51.7% | [3] -9.6% | [4] 14.6% | [5] -29.2% | [6] -16.9%

CC(=O)C1(C)CCC2C3CCC4=CC(=O)CCC4=C3CCC21C (stereo unspecified)
inactive: [1] 32.1% | [2] 1.3% | [3] 50.9% | [4] 9.9% | [5] 34% | [6] 23.6%

COC1(OC)C(N(C)C)=C(Cl)C(=O)/C1=C/C=O
inactive: [1] 7.75% | [2] -10.7% | [3] -16.9% | [4] -6.65% | [5] 13.8% | [6] -16.4%

O=C(Nc1ccc(Cl)cc1)OCCN(CCOC(=O)Nc1ccc(Cl)cc1)C(=O)Nc1ccc(Cl)cc1
inactive: [1] 19.3% | [2] -19.1% | [3] 1.65% | [4] -3.25% | [5] -7.8% | [6] 9.15%

COc1ccc(C2OC3=C(Nc4ccc(Cl)cc4N3)C2=O)cc1 (stereo unspecified)
inactive: [1] -1.9% | [2] 0.3% | [3] 6.65% | [4] 9.4% | [5] -9.3% | [6] 14.9%

COc1ccc(NC=O)c(C(=O)CCNC(C)=O)c1
inactive: [1] -14.9% | [2] -20.2% | [3] -13.4% | [4] -6.8% | [5] -16.3% | [6] -51.2%

CC(C)OC(=O)NCc1cccs1
inactive: [1] -10.1% | [2] -2.6% | [3] 6.7% | [4] -92.8% | [5] 1.7% | [6] -11.1%

C[n+]1c(/C=C/C=C/c2ccccc2)oc2ccccc21
inactive: [1] -38.3% | [2] -2.25% | [3] -22.6% | [4] -11.2% | [5] 5.8% | [6] 9.7%

CO/C=C(/C#N)S(=O)(=O)/C(C#N)=C/OC
inactive: [1] 32.5% | [2] 37.3% | [3] 34% | [4] 4.65% | [5] 24.9% | [6] 15.9%

COC(=O)C1(CC(=O)C(c2ccccc2)c2ccccc2)NC(=S)NC(=O)C1C#N (stereo unspecified)
inactive: [1] 5.6% | [2] 4.65% | [3] -12.8% | [4] -2.7% | [5] 0.55% | [6] -8.9%

C(=C\c1cc(-c2cc(/C=C/c3ccccc3)[nH]n2)n[nH]1)/c1ccccc1
inactive: [1] 6.15% | [2] 9.1% | [3] -14.3% | [4] 13.2% | [5] -8% | [6] 44.4%

O=C(O)c1ccc2sc3ccccc3c(=O)c2c1
inactive: [1] 14.9% | [2] 32.8% | [3] 33.3% | [4] -21.2% | [5] 21.7% | [6] 39%

CCCCC(CC)COC(=O)C(C)CCC (stereo unspecified)
inactive: [1] 4.65% | [2] -1.1% | [3] -2.4% | [4] -27.7% | [5] 17.9% | [6] 5%

COC(=O)/C=C(/C(=O)OC)N(O)C(=O)CN1C(=O)c2ccccc2C1=O
inactive: [1] -16% | [2] -15.9% | [3] -18.7% | [4] -17.3% | [5] -5.85% | [6] -23.2%

CCOC1=C([N+](=O)[O-])C(c2ccccc2)NC1=O (stereo unspecified)
inactive: [1] 10.8% | [2] -0.6% | [3] -3% | [4] 15.1% | [5] -35.3% | [6] 11.7%

O=C(O)CC1C(=O)OC2C3COC(=O)c4cc(O)c(O)c(O)c4-c4c(cc(O)c(O)c4O)C(=O)OC2C(OC(=O)c2cc(O)c(O)c4c2C1C(O)C(=O)O4)C(OC(=O)c1cc(O)c(O)c(O)c1)O3 (stereo unspecified)
inactive: [1] 24.4% | [2] 2.8% | [3] 22.4% | [4] 5.15% | [5] 35.5% | [6] -6.15%

COC(=O)C(CS)NC(=O)CNC(=O)CNC(=O)C(CCCCNC(=O)OCc1ccccc1)NC(=O)CNC(=O)C(CSC(c1ccccc1)(c1ccccc1)c1ccccc1)NC(=O)OCc1ccccc1 (stereo unspecified)
inactive: [1] -16.2% | [2] 2.75% | [3] -10.7% | [4] -17.2% | [5] -25.2% | [6] 0.2%

COc1cc(C(=O)C/C(CCCC(=O)Nc2ccccc2[N+](=O)[O-])=N/NC(=O)c2cc3ccccc3cc2O)ccc1O
inactive: [1] 12.9% | [2] 28.1% | [3] -9.75% | [4] 23.3% | [5] 1.4% | [6] 7.85%

CCOc1c(N=Nc2ccccc2Cl)c(-c2ccccc2)nn1C(N)=S
inactive: [1] 6.75% | [2] 16.9% | [3] -1.95% | [4] 6.1% | [5] -3.95% | [6] 15.6%

OC(NN=C1CCCC1)(C(F)(F)Cl)C(F)(F)Cl
inactive: [1] -12.9% | [2] -19.9% | [3] -4.45% | [4] -25.3% | [5] -14.2% | [6] 9.15%

COc1ccc(-c2nc(N3CCCC3)no2)cc1
inactive: [1] -0.85% | [2] -4.65% | [3] 32.1% | [4] 3.85% | [5] 31.1% | [6] -20.9%

NC(Cc1cccnn1)C(=O)O (stereo unspecified)
inactive: [1] -29.2% | [2] -22.8% | [3] -29.2% | [4] -58.9% | [5] -25.4% | [6] -5.25%

CC1(c2ccc(C(O)c3ccccc3)s2)OCCO1 (stereo unspecified)
inactive: [1] 1.8% | [2] 7.3% | [3] 10.9% | [4] 12.9% | [5] 11.4% | [6] 15.6%

O=C(Nc1ccccc1)OC1OC(COC(=O)c2ccccc2)C(OC(=O)c2ccccc2)C1OS(=O)(=O)c1ccc([N+](=O)[O-])cc1 (stereo unspecified)
inactive: [1] -18.1% | [2] 0.15% | [3] -18.2% | [4] -25.6% | [5] -13.1% | [6] -15.8%

Cn1cnc(N)c1C(N)=S
inactive: [1] 4.65% | [2] 7.5% | [3] -8.6% | [4] -8.55% | [5] 7.9% | [6] 1.1%

CCCNN(CCC)C(N)=O
inactive: [1] 0.6% | [2] 13.7% | [3] -5.75% | [4] 2.75% | [5] 24.1% | [6] -7.25%

CN(C)c1ccc([N+](=O)[O-])cc1
inactive: [1] -76.2% | [2] -24% | [3] -61.6% | [4] -43.1% | [5] -9.2% | [6] -57.4%

Cc1cc([N+](=O)[O-])ccc1NC(=O)C(=O)C(C(=O)c1ccccc1-c1ccccc1)C1OC(=O)c2ccccc21 (stereo unspecified)
inactive: [1] 12% | [2] 12.4% | [3] -5.4% | [4] -52% | [5] 6.8% | [6] 41.5%

CC(=O)NCCNC(=O)c1ccc(C)c(OCc2ccccc2)c1[N+](=O)[O-]
inactive: [1] 7% | [2] 11.7% | [3] -1% | [4] -26.2% | [5] -1.6% | [6] 4.45%

CCOC(=O)NC(=O)c1cn(CCN2CCN(C(=O)CCCCCCCCCCNc3ncnc4nc[nH]c34)CC2)c(=O)[nH]c1=O
inactive: [1] -18.5% | [2] -6.75% | [3] -12.8% | [4] -25.6% | [5] 0.05% | [6] -14.2%

COCCCN(Cc1cc(OC)c(OC)c(OC)c1)C(=S)Nc1cccc(SC)c1
inactive: [1] 13.8% | [2] -19.4% | [3] 40.5% | [4] 25.6% | [5] 51.2% | [6] 16.6%

CN(C)/C(=N\N=C(/c1ccc(Cl)cc1)N(C)C)c1ccc(Cl)cc1
inactive: [1] -15.8% | [2] -8.25% | [3] 1% | [4] -24.9% | [5] -11.1% | [6] -19.1%
